# Laboratory results reported in PubChem BioAssay (NCI).
# This is part of a sample that, as a whole, favours compounds with a hit. Of some 83,000 tested, about 20% had one in any assay.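 Interpretation: 100, growth as untreated; towards 0, rising growth inhibition; 0, no net growth; 0 to -100, cell death. Compounds scoring below 10 were considered active.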 A number with no mark means an inactive call. Calls of active or inactive are those of the source.
# Test system: HL-60(TB) leukemia
# Assay: NCI-60 one-dose screen, 48 h (100 = growth as untreated, 0 = no growth, -100 = all killed)
# Conditions: 10 µM unless noted
row,SMILES,growth
1,Cn1ccnc1C(=O)/C=C/c1ccc(C(=O)Nc2ccccc2O)cc1,0.702% (active)
2,O=C1/C(=C/c2ccc([N+](=O)[O-])s2)Oc2ccc(Br)cc21,-22.3% (active)
3,O=C(/C=C/c1cccc(Cl)c1)c1ccc(O)c(CN2CCN(c3cc4c(cc3F)c(=O)c(C(=O)O)cn4C3CC3)CC2)c1,27.3%
4,O=C(CCCCCCCC(=O)N1CCCCC1)N1CCCCC1,94.5%
5,O=C1/C(=C/c2ccc(Br)cc2)COc2ccc(O)cc21,-15.7% (active)
6,O=C(Nc1cc(Cl)ccc1O)c1ccccc1Nc1ccnc(C(F)(F)F)c1,-38.1% (active)
7,O=c1[nH]c(=S)[nH]c(O)c1/C=C1\C=Nc2ccccc21,90.4%
8,CCN(CC)CCCOCCCNc1cc(OC)cc2cccnc12,107%
9,CC(=O)N[C@@H](CCC(N)=O)C(=O)O,107%
10,O=C1NCC(=O)N(Cc2ccco2)[C@H]1Cc1ccccc1,102%
11,COc1ccc(C2CC(c3ccc4c(c3)OCO4)=Nc3c(N)ncnc3N2)cc1 (configuration not stated),99.3%
12,Cn1c(=O)c2c(ncn2CCC(=O)Nc2ccc(F)cc2)n(C)c1=O,94.1%
13,CCCC/C(CC)=N\NS(=O)(=O)c1ccc([N+](=O)[O-])cc1,92.2%
14,O=C(O)c1cn(C2CC2)c2cc(N3CCN(C(=O)N4CCOCC4)CC3)c(F)cc2c1=O,90.3%
15,CC(C)C(C)(C)c1ccc(O)cc1,104%
16,Cn1ccnc1CN1CCSC(C(=O)Nc2ccccc2)C1 (configuration not stated),88.6%
17,COc1ccccc1C(=O)Nc1cccc(NC(=O)c2ccoc2C)c1,-18.3% (active)
18,CC1NC(C)c2ccc3ccccc3c2O1 (configuration not stated),99.4%
19,COc1cc(/C=C/c2cc(/C=C/c3ccc(O)c(OC)c3)n(-c3ccccc3)c(=O)n2)ccc1O,70.9%
20,CCCCCCCCCCSC(=N)N (tested in a mixture with another compound),62.8%
21,O=C1CC2C=CCN2C=C1NC(=O)c1ccccc1 (configuration not stated),100%
22,O=C(Nc1cccc2c(O)c(N=Nc3ccc(S(=O)(=O)Nc4nccs4)cc3)cc(N=Nc3ccc(S(=O)(=O)Nc4nccs4)cc3)c12)C(Cl)Cl,102%
23,COC(=O)C(Cc1ccccc1)NC(=O)c1ccc(NC(=O)c2[nH]c(C)c(Cl)c2Cl)c(OC(C)C)c1 (configuration not stated),99.7%
24,COc1cc2c(cc1OC)C(=O)OC2,156%
25,COc1ccc(-n2ncc3c2ccc2cc(S(=O)(=O)c4ccccc4)c(=O)n(C)c23)cc1,110%
26,COC(=O)c1ccc(NC(=O)CCl)cc1,81.6%
27,O=S(=O)(NCl)c1ccccc1,99.8%
